OPRM1-OPRD1 ag = agonists of OPRM1-OPRD1 heterodimerization, primary screen, cell-based, luminescence; Mu-type opioid receptor (Homo sapiens) + Delta-type opioid receptor (Homo sapiens), …; activation, % at 9.3 µM; AID 504326, 2011; cells; hit rate 0.3% among 340,000; in the data active = activation above about 18%;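 also: 0% = vehicle-treated cells and 100% = reference agonist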
HTR5A inv ctr = HTR5A inverse agonists in luminescence cell assay, primary screen, counter-screen for OPRM1-OPRD1 heterodimer inverse agonist project, full-deck HTS; 5-hydroxytryptamine receptor 5A (Homo sapiens), P47898; HTR5A cell line, inverse agonism; inhibition, % at 9.3 µM; hit rate 0.083% among 340,000; in the data active = inhibition mostly above about 23%, no sharp cut-off; inactive = mostly below about 18%;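 also: 0% = cells with DMSO and 100% = no-cell wells with DMSO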
OPRM1-OPRD1 inv = inverse agonists of MOR-DOR heterodimerization, primary screen, cell-based, luminescence; inhibition, % at 9.3 µM; cell-based MOR-DOR heterodimer luminescence, inverse agonism; hit rate 0.21% among 340,000; Mu-type opioid receptor (Homo sapiens) + Delta-type opioid receptor (Homo sapiens), …; in the data active = inhibition above about 22%, passing the limit was not always enough;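 also: 0% = cells with DMSO and 100% = wells without cells with DMSO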
HTR5A ag = HTR5A agonists in luminescence cell assay, primary screen, counter-screen for OPRM1-OPRD1 heterodimer agonist project, full-deck HTS; cell-based; activation, % at 9.3 µM; AID 504692, 2011; 5-hydroxytryptamine receptor 5A (Homo sapiens), P47898; hit rate 0.61% among 340,000; in the data active = activation mostly above about 9.5%, no sharp cut-off; inactive = mostly below about 7.6%;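 also: 0% = cells with vehicle only and 100% = reference agonist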
HGIII-sPLA2 inh = human group III sPLA2 inhibitors, primary screen, biochemical, QFRET, BODIPY PC-A2 liposome substrate; inhibition, % at 12.2 µM; hit rate 0.56% among 370,000; QFRET BODIPY PC-A2 liposome hydrolysis, fluorescence; AID 743126, 2013;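 active = inhibition above mean plus 3 SD of compounds lying within the high and low control bounds, cut at about 19% in these data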;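 also: 0% = median of test compound wells and 100% = no enzyme DMSO wells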
m5-HT2A agonist = mouse Htr2a agonists via beta-arrestin recruitment, primary screen, cell-based, luminescence. 5-hydroxytryptamine receptor 2A (Mus musculus), P35363. CHO-K1 mHTR2A beta-arrestin complementation; percent of 30 µM serotonin response. activation, % at 7.6 µM. hit rate 0.66% among 360,000. AID 624169, 2012;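 active = activation above a run cutoff, the mean activation of all tested compounds plus 3 SD, cut at about 14% in these data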;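 also: 0% = plate median of compound wells and 100% = 30 µM serotonin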
OPRM1 ag = OPRM1 agonists via beta-arrestin recruitment, confirmation, counter-screen for mouse HTR2A agonist project, cell-based, luminescence, single concentration | shares compounds with m5-HT2A agonist | U2OS OPRM1 beta-arrestin PathHunter; DMSO 0%, DAMGO 9.3 µM 100% | activation, % at 9.3 µM | hit rate 5.3% among 2,300 | AID 624380, 2012;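 active = mean activation above the mean of DMSO-only wells plus 3 SD, cut at about 0.5% in these data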
Target sequence (P35372 whole entry, looked up): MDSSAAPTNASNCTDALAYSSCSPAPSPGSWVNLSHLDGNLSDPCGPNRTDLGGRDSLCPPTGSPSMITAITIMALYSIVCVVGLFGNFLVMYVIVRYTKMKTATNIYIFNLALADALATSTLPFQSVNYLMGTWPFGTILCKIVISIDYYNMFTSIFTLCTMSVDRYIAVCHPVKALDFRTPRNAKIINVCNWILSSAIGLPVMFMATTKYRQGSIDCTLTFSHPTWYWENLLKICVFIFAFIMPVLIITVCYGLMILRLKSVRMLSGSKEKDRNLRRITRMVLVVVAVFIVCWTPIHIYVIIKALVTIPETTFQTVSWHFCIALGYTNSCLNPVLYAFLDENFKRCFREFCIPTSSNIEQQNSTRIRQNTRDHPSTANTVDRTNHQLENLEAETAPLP
m5-HT2A ag conf = mouse HTR2A agonists, beta-arrestin recruitment, confirmation, cell-based, luminescence, CHO-K1 PathHunter, triplicate | DMSO 0%, 30 µM serotonin 100% | AID 624381, 2012 | hit rate 19% among 2,300 | shares compounds with m5-HT2A agonist | activation, % at 7.6 µM;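 active = mean activation across triplicates above the hit threshold derived in the original primary screen, cut at about 15% in these data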
Starred values were filed as active, the others as inactive; . = not tested or not shown. Compounds with a hit are over-represented: about 2.2% of the library has one in this group of screens.

SMILES	OPRM1-OPRD1 ag	HTR5A inv ctr	OPRM1-OPRD1 inv	HTR5A ag	HGIII-sPLA2 inh	m5-HT2A agonist	OPRM1 ag	m5-HT2A ag conf
COc1ccc(OCC(=O)NC(=S)NNC(=O)COc2ccc(Br)cc2Cl)cc1	-1	-5	6	2	-9	16*	-1	-3
Cn1nccc1C(=O)Nc1nnc(C2CC2)s1	0	-12	2	3	8	15*	0	3
Cc1cc(C)cc(N(CC(=O)NCc2ccco2)S(=O)(=O)c2ccccc2)c1	1	-23	-12	1	-4	15*	-1	-1
O=C(Nc1ccccc1O)c1c(O)c2c([nH]c1=O)CCCC2	13	-15	-65	6	-2	15*	0.8*	5
COc1ccc(N2CCN(C(=O)COC(=O)c3ccco3)CC2)cc1	-1	1	3	1	3	15*	0	-1
CN1CCN(C(=O)CN2C(=O)COc3ccc(S(=O)(=O)N4CCOCC4)cc32)CC1	-4	3	19	1	0	18*	-1	12
CN(C(=O)COc1cc(=O)n(C)c2ccccc12)c1cccc(Cl)c1	-2	4	10	-2	8	3	.	.
COC(CNC(=O)[C@H](Cc1ccccc1)NCC(=O)NC1CCCCC1)OC	.	.	.	.	8	.	.	.
Cc1ccccc1Nc1nc(-c2sc(NC(=O)c3ccco3)nc2C)cs1	-2	-21	14	1	-2	19*	0	1
Cc1ccc2nc(NC(=O)CSCC(=O)Nc3cc(C)on3)sc2c1	-3	-4	13	2	-4	19*	-1	-1
Fc1ccc(NCc2nnc3n2CCCCC3)cc1	-4	13	18	2	5	20*	0	3
O=C(NCc1ccc(F)cc1)C1CCCN(S(=O)(=O)c2cccc3nonc23)C1 (stereo unspecified)	1	28	-4	-3	2	17*	-1	-4
CCN(C(=O)CSc1nnc(-c2ccccc2C)n1C)c1c(N)n(Cc2ccccc2)c(=O)[nH]c1=O	-1	-30	5	10	3	14*	0	-2
COc1ccc(S(=O)(=O)N2CCC(C(=O)Nc3ccc(S(=O)(=O)N4CCCC4)cc3)CC2)cc1OC	-3	6	18	-2	-28	16*	0	-3
Oc1ccc(Nc2nnc(-c3ccc(O)cc3)c3ccccc23)cc1	-3	13	16	-5	-31	11	.	.
COc1ccc([C@H](C#Cc2ccccc2)CC(=O)O)cc1OC1CCCC1	.	.	.	.	-3	.	.	.
Fc1cccc(Cl)c1CSc1nnc2ccccn12	-1	14	8	-5	2	-1	.	.
COc1ccc(OC)c(S(=O)(=O)N/N=C\c2ccc3c(c2)OCO3)c1	-3	3	15	0	-2	17*	-1	-1
C=CCN1C(=O)[C@@H](CC(=O)NCc2ccc(C)o2)[C@]2(C(=O)OCC)CCCCC/C=C/12	.	.	.	.	-12	.	.	.
COc1ccc(NC(=O)CC(C)C)c([N+](=O)[O-])c1	3	20	-18	-8	1	1	.	.
